# Source: ChEMBL document CHEMBL1157539, “Thousands of chemical starting points for antimalarial lead identification” (Nature, 2010)
# Assays:
# Type in all cases: functional
# Plasmodium falciparum [1] = experiment: GSK_TCMDC: Inhibition of Plasmodium falciparum 3D7 in whole red blood cells, using parasite LDH activity as an index of growth. Test compounds present at 2uM
# Plasmodium falciparum [2] = experiment: GSK_TCMDC: Inhibition of Plasmodium falciparum Dd2 in whole red blood cells, using parasite LDH activity as an index of growth. Test compounds present at 2uM
# HepG2 = experiment: GSK_TCMDC: Percent inhibition of human HepG2 cell line. Test compounds present at 10uM.
SMILES,Inhibition (Plasmodium falciparum [1]) [%],Inhibition (Plasmodium falciparum [2]) [%],Inhibition (HepG2) [%]
COCn1ccc2c3c(N)nc(N)nc3ccc21,88,1,63
O=C(C=Cc1ccc(Cl)c(Cl)c1)NCCCCCN1CCC(c2n[nH]c3ccccc23)CC1,99,29,32
COc1cc2c(c(Cl)c1OC)CCN(Cc1ccccc1)CC2c1ccc(NC(=O)C(F)(F)F)cc1 (stereo unspecified),85,79,0
O=C(NCc1ccccc1)NC1CCN(c2ccnc3cc(Cl)ccc23)C1.O=C(O)C(F)(F)F (stereo unspecified),94,99,13
O=C(Cn1c(CCc2cccc(F)c2F)nc(=O)c2ccccc21)N(Cc1ccc(-c2ccc(C(F)(F)F)cc2)cc1)C1CCN(C2CCSCC2)CC1.O=C(O)C(O)C(O)C(=O)O,99,93,97
Cc1cccc(Nc2nc(C)cc(N3CCCN(CC4CCCCC4)CC3)n2)c1,83,21,20
O=C(c1cc2ccccc2o1)N1CCc2cc3nccc(N4CCN5CCC[C@H]5C4)c3cc21,99,100,62
O=C(/C=C/c1ccc(Cl)c(Cl)c1)NCC[C@@H]1C[C@H]1CCN1CCC(c2c[nH]c3ccccc23)CC1,96,22,98
CCOc1cc(C=Cc2nc(O)c3ccccc3n2)cc(Cl)c1O,83,90,25
COc1ccc(-c2nc(NC(=O)CS(=O)(=O)c3ccc(OC)cc3)sc2C)cc1,95,89,6
COc1cc2nc(N(C)CC3COc4ccccc4O3)nc(N)c2cc1OC.Cl (stereo unspecified),94,26,11
COc1cc(NC(=O)c2sc(-c3ccc(Cl)cc3)cc2NC(=O)c2cccc(N(C)C)c2)ccc1OCCN1CCCC1,99,67,49
